Tests used:
[1] = target: POU1 (OCT1 POU domain) (human, UniProt P14859 260-458); experiment: EMSA-SELEX-seq; no BOB1; 20 mM Tris-HCl pH 7.6, 140 mM NaCl, 10% glycerol, 0.5 mM EDTA, 0.05% Triton X-100, 0.1 mg/mL BSA, 0.1 mg/mL poly(dI-dC), 5 mM DTT, room temperature, 20 min; high values mean tight binding; conditions: protein: recombinant; dsDNA, one strand shown
Summary of the method: (§1)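 With or without 28 ng coactivator protein, 30 ng of tagged POU-domain protein was combined with 300 ng of a PCR-amplified double-stranded random 35-nt library in 20 μL Tris–HCl pH 7.6 binding buffer for 20 min at RT. The protein came from E. coli BL21 and had been purified under denaturing conditions and renatured. Four rounds of cutting complex bands from native 6% PAGE, elution and PCR amplification preceded Illumina sequencing. The binding preference figure is the percentage of sequenced 8-mers matching a motif pattern.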

[2] = target: T1, POU2 (OCT2 POU domain) (human, UniProt P09086 175-386); experiment: as above; conditions: protein: recombinant; dsDNA, one strand shown
T1 sequence: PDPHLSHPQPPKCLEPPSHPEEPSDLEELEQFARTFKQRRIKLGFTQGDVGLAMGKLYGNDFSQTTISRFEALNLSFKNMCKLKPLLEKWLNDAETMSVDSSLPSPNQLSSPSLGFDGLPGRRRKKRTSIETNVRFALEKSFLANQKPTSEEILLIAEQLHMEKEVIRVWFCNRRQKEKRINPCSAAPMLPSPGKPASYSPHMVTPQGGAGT
Summary of the method: as §1

[3] = target: POU1 (OCT1 POU domain);BOB1 (OBF1, OCA-B) (human;human, UniProt P14859;Q16633 260-458;1-256, |); experiment: EMSA-SELEX-seq; with BOB1 (ternary complex band); 20 mM Tris-HCl pH 7.6, 140 mM NaCl, 10% glycerol, 0.5 mM EDTA, 0.05% Triton X-100, 0.1 mg/mL BSA, 0.1 mg/mL poly(dI-dC), 5 mM DTT, room temperature, 20 min; high values mean tight binding; conditions: protein: recombinant;recombinant; copies: 1;1; dsDNA, one strand shown
Summary of the method: as §1

[4] = target: T2, POU2 (OCT2 POU domain);BOB1 (OBF1, OCA-B) (human;human, UniProt P09086;Q16633 175-386;1-256, |); experiment: as above; conditions: protein: recombinant;recombinant; copies: 1;1; dsDNA, one strand shown
T2 sequence 1: T1 sequence
T2 sequence 2: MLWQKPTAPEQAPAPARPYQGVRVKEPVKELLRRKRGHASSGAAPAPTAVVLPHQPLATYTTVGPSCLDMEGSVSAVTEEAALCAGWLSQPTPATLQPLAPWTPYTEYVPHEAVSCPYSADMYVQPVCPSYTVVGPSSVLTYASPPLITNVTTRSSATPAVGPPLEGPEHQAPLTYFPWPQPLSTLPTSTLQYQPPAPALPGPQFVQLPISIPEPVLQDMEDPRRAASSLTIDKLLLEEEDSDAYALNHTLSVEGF
Summary of the method: as §1

Chain of POU1 (OCT1 POU domain) (P14859 260-458): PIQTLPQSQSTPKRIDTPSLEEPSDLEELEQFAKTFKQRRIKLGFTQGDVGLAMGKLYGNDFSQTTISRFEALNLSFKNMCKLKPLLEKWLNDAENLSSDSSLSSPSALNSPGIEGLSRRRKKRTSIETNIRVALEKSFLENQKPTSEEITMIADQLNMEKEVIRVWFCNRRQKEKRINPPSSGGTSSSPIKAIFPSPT

Sequence | binding signal [1] | binding signal [2] | binding signal [3] | binding signal [4]
AGAGTAAC | 0.0206 % of ANNNNAAN 8-mers | 0.0322 % of ANNNNAAN 8-mers | 0.0234 % of ANNNNAAN 8-mers | 0.0264 % of ANNNNAAN 8-mers
ACGCGAAC | 0.0103 % of ANNNNAAN 8-mers | 0.0121 % of ANNNNAAN 8-mers | 0.0109 % of ANNNNAAN 8-mers | 0.0165 % of ANNNNAAN 8-mers
AAGTAAAT | 0.19 % of ANNNNAAN 8-mers | 0.146 % of ANNNNAAN 8-mers | 0.227 % of ANNNNAAN 8-mers | 0.147 % of ANNNNAAN 8-mers
ATCGAAAG | 0.0294 % of ANNNNAAN 8-mers | 0.0288 % of ANNNNAAN 8-mers | 0.0379 % of ANNNNAAN 8-mers | 0.0272 % of ANNNNAAN 8-mers
AATTCAAG | 0.101 % of ANNNNAAN 8-mers | 0.0886 % of ANNNNAAN 8-mers | 0.0714 % of ANNNNAAN 8-mers | 0.0817 % of ANNNNAAN 8-mers
ACTAAAAA | 0.0439 % of ANNNNAAN 8-mers | 0.0409 % of ANNNNAAN 8-mers | 0.0468 % of ANNNNAAN 8-mers | 0.0388 % of ANNNNAAN 8-mers
AGTGTAAC | 0.0217 % of ANNNNAAN 8-mers | 0.015 % of ANNNNAAN 8-mers | 0.0234 % of ANNNNAAN 8-mers | 0.0272 % of ANNNNAAN 8-mers
AGGCTAAT | 0.133 % of ANNNNAAN 8-mers | 0.197 % of ANNNNAAN 8-mers | 0.0675 % of ANNNNAAN 8-mers | 0.0908 % of ANNNNAAN 8-mers
AATGCAAC | 0.0435 % of ANNNNAAN 8-mers | 0.0409 % of ANNNNAAN 8-mers | 0.046 % of ANNNNAAN 8-mers | 0.0413 % of ANNNNAAN 8-mers
ACTCAAAC | 0.0187 % of ANNNNAAN 8-mers | 0.027 % of ANNNNAAN 8-mers | 0.03 % of ANNNNAAN 8-mers | 0.0149 % of ANNNNAAN 8-mers
ACTTGAAC | 0.0183 % of ANNNNAAN 8-mers | 0.0207 % of ANNNNAAN 8-mers | 0.018 % of ANNNNAAN 8-mers | 0.0314 % of ANNNNAAN 8-mers
ATAGAAAC | 0.0328 % of ANNNNAAN 8-mers | 0.0455 % of ANNNNAAN 8-mers | 0.0339 % of ANNNNAAN 8-mers | 0.0355 % of ANNNNAAN 8-mers
ATGACAAT | 0.0576 % of ANNNNAAN 8-mers | 0.0737 % of ANNNNAAN 8-mers | 0.0453 % of ANNNNAAN 8-mers | 0.0471 % of ANNNNAAN 8-mers
ATAGCAAC | 0.0183 % of ANNNNAAN 8-mers | 0.0184 % of ANNNNAAN 8-mers | 0.0207 % of ANNNNAAN 8-mers | 0.0405 % of ANNNNAAN 8-mers
ATACGAAC | 0.0343 % of ANNNNAAN 8-mers | 0.0345 % of ANNNNAAN 8-mers | 0.032 % of ANNNNAAN 8-mers | 0.0347 % of ANNNNAAN 8-mers
AAGAGAAC | 0.0271 % of ANNNNAAN 8-mers | 0.0391 % of ANNNNAAN 8-mers | 0.0285 % of ANNNNAAN 8-mers | 0.0289 % of ANNNNAAN 8-mers
